Measurements published in PubChem BioAssay AID434955 (Southern Research Specialized Biocontainment Screening …, 2010).
About 880 (0.27%) of roughly 330,000 compounds were called active. Inconclusive results (about 1%) are left out. How the calls were made is not given here. A selection follows.

Test: beta-lactam sensitization of Mtb H37Rv, H37Rv (AID 434955);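 further: growth measured after seven days incubation then overnight dye step; 0% = bacteria only wells and 100% = bacteria with antibiotic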
Conditions: M. tuberculosis H37Rv growth with meropenem, percent inhibition, at 25 µM
[1] = measured here: primary screen without meropenem

Compound	inhibition (stronger effect = higher value)	inhibition [1] [%]
C/C(Cc1ccccc1)=N\NC(=O)CNC(=O)c1ccccc1Cl	-6.3% (inactive)	2.92
CCc1cccc(C)c1NC(=O)COC(=O)Cc1ccsc1	-1.39% (inactive)	2.58
O=S(=O)(c1ccc(F)cc1)N1CCN=C1SCc1cccc(F)c1	9.8% (inactive)	11.2
NC(=O)C1CCN(C(=O)/C(=C/c2ccco2)NC(=O)c2ccccc2)CC1	-2.14% (inactive)	-8.97
CCCCNCc1ccc(SC)cc1	-3.24% (inactive)	-0.62
O=C1CC(=O)Nc2cc(S(=O)(=O)N3CCN(c4cccc(C(F)(F)F)c4)CC3)ccc2N1	-1.42% (inactive)	4.41
Cc1ccc(N2C(=O)CC(NCc3ccc4c(c3)OCO4)C2=O)cc1Cl (configuration not stated)	-7.15% (inactive)	0.64
COc1cc(NC(=S)N2CCCC(C)C2)cc(OC)c1OC (configuration not stated)	0.37% (inactive)	3.47
CCOc1ccc(NC(=O)C(C)N2C(=O)c3ccccc3C2=O)cc1 (configuration not stated)	-0.05% (inactive)	0.73
CC(C)NS(=O)(=O)c1ccc(CCC(=O)N2CCOCC2)cc1	-4.86% (inactive)	-6.67
CC(=O)OCCC(C)C	-5.13% (inactive)	-1
CCOC(=O)c1cn[nH]c1NC(=S)Nc1ccccc1	-8.22% (inactive)	-3.62
CCCCNC(=O)Cn1nc(C)c(S(=O)(=O)N2CCOCC2)c1C	-4.34% (inactive)	-4.6
Fc1ccc(N2N=C(c3cccs3)CC2c2ccco2)c(F)c1 (configuration not stated)	35.4% (inactive)	9.4
Cc1ccc(N(CC(=O)NC2CCCCC2)C(=O)CCCC(=O)Nc2ccccn2)c(C)c1	-1.33% (inactive)	-1.01
CCSC1=NCCN1C(=O)c1ccc(S(=O)(=O)N(CC)CC)cc1	6.44% (inactive)	0.45
COc1ccccc1-c1oc2ccccc2c1C#CCCCCO	10.7% (inactive)	7.25
CC(C)OC(=O)CN1CCN(c2ccc(Cl)cc2)CC1	-3.97% (inactive)	-7.14
O=C(Nc1cccnc1)c1noc2c1CCCCC2	2.93% (inactive)	-8.89
COc1ccc(S(=O)(=O)N2CCCCC2)cc1NC(=O)c1cc([N+](=O)[O-])ccc1N1CCOCC1	-11.2% (inactive)	-3.23
COC(=O)CC(=O)N1CCN(c2ccc(Cl)c(Cl)c2)CC1	-8.83% (inactive)	97.6

Compound	inhibition (stronger effect = higher value)	inhibition [1] [%]
Cc1cccc(NC(=O)C(C)N2C(=O)C3C4CC(C(Br)C4Br)C3C2=O)c1 (configuration not stated)	-22.1% (inactive)	-16.2
CC(C)c1ccc(NC(=O)CCN2C(=O)c3ccc([N+](=O)[O-])cc3C2=O)cc1	-2.88% (inactive)	-6.43
Cc1nc(COc2cccc(Cl)c2)sc1C(=O)/C=C/N(C)C	-4.65% (inactive)	-0.85
C/C(=N/NC(=O)CSc1ccccn1)c1ccc([N+](=O)[O-])cc1	-3.17% (inactive)	6.64
O=C(NC(=O)c1ccccc1)Nc1ccccc1O	0.65% (inactive)	3
O=C1[C@@H]2C(c3cccnc3)=NO[C@@H]2C(=O)N1c1ccc(Cl)cc1Cl	-5.66% (inactive)	0.68
C[C@@H]1C[C@@H]2O[C@H]2/C=C\C=C\C(=O)Cc2c(Cl)c(O)cc(O)c2C(=O)O1	29.7% (inactive)	18.4
CCc1ccc2[nH]c(=O)c(Cc3ccccc3)c(O)c2c1	-0.83% (inactive)	-2.95
O=C(C1CCCN1S(=O)(=O)c1ccc(Br)cc1)N1CCOCC1 (configuration not stated)	-1.22% (inactive)	0.94
Cc1c(NC(=O)C(C)OC(=O)c2cc3c4ccccc4n(C)c3s2)c(=O)n(-c2ccccc2)n1C (configuration not stated)	4.17% (inactive)	3.63
O=C(CSC1CC(=O)N(CCc2ccccc2)C1=O)Nc1ccc(Cl)cc1 (configuration not stated)	-1.52% (inactive)	-3.81
CCOc1ccc(C(O)Cn2c(=N)n(CCN3CCCCC3)c3ccccc32)cc1 (configuration not stated)	8.31% (inactive)	3.41
O=S(=O)(Nc1ccc(Cl)cn1)c1cnc(Cl)c(Br)c1	-1.47% (inactive)	-1.06
Cc1cc(NC(=O)OC(C)C)ccc1-c1ccc(NC(=O)OC(C)C)cc1C	0.85% (inactive)	-5.74
CCNC(=O)CC1C(=O)N(c2ccc(OC)cc2)C(=O)N1CCOC (configuration not stated)	7.04% (inactive)	-0.36
COC(=O)Cc1ccc(NC(=S)NCc2ccco2)cc1	-6.59% (inactive)	47.6
Cc1cccc([C@@H]2[C@@H]3C(=O)N(C)C(=O)[C@@H]3[C@@H]3C(=O)Nc4ccccc4C(=O)N23)c1	-6.47% (inactive)	-0.42
O=C1c2ccccc2C(=O)N1CCOc1ccc(F)cc1	-2.05% (inactive)	-1.56
Cn1cc(CCC(=O)N2CCCC(C(=O)c3ccc(C(C)(C)C)cc3)C2)cn1 (configuration not stated)	0.49% (inactive)	4.84
CCSCc1nc(N)nc(NCCc2ccccc2)n1	0.44% (inactive)	4.31
